This note sets out measurements from the supplement of paper PMC4188521.

Compound in the test: CCc1cnn2c(NCc3ccc[n+]([O-])c3)cc(N3CCCC[C@H]3CCO)nc12 [dinaciclib]
Put plainly: cell viability remaining relative to DMSO control; higher = less cytotoxic (more viable cells). The settings on record: 100 nM; 24 h. The gist of the method:
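Remaining viability, expressed as a percentage of the DMSO control, compares luminescence in treated wells with that in DMSO-treated control wells. Solid tumour cell lines from commercial banks received 100 nM of the test compound for 24 hr, with final DMSO kept at ≤0.2%. Viability was read as ATP luminescence using CellTiter-Glo, and values are means from 2–6 plates run in triplicate wells.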
As to OV56, the cell viability remaining worked out at 59.1%.
The figure for HS940T is 78.6%.
With H526 the figure was 16.7%; with SW620, 58.5%; with RMUGS, 62%.
With T98G, the cell viability remaining stood at 53.4%.
The figure for HCT116 is 55.4%; for BT483 it is 83.9%.
With A204 the figure was 40.8%; with H23, 41.9%.
The figure for HS852T is 54.3%; for U87MG it is 63%; for COV434 it is 7.7%.
For the target SW948, the cell viability remaining turned out to be 72.6%.
With SU8686 the figure was 48.9%; with OVTOKO, 95.4%.
In the case of CAKI1, the cell viability remaining turned out to be 63.5%.
The figure for CFPAC1 is 85.5%; for COV318 it is 79.8%; for HEC1B it is 94.1%.
Consider A101D, for which the cell viability remaining stood at 33.9%.
As for 786O, the cell viability remaining was found to be 44.3%.
The figure for CALU1 is 78.1%; for DKMG it is 44%.
The figure for KURAMOCHI is 121%; for H226 it is 56.1%.
With AN3CA the figure was 13.9%; with G401, 10.4%.
Consider MDAMB436, for which the cell viability remaining was 67.8%.
The figure for MDAMB175VII is 36%; for CCFSTTG1 it is 70.6%; for OVCAR4 it is 49.6%.
NCI-H322: the cell viability remaining stood at 69.1%.
With H1568 the figure was 28.7%.
